High-throughput results: PubChem, National Center for Advancing Translational Sciences (NCATS)
TSHR ag = agonists of human thyroid stimulating hormone receptor | Potency, µM (doses to about 57.1 µM), without a hit: top-dose activation, actives largely listed as activators | actives 0.48% (n = 73,000) | HEK293-CNG-TSHR cells (CNG channel as cAMP sensor), membrane potential dye, cAMP | AID 926; active means well fitted activation curve with a large enough effect in the main read-out, with a control signal flat, not every such curve was filed as active; inconclusive means small, poorly fitted or top-dose-only effect, or a change in a side signal; inactive means no such curve, though single readings can be large or run the other way; % of control where 0% means no effect;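 further: the control signal comes from parental cells without the receptor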
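HEK 293 cells stably expressing TSHR and a cAMP-gated CNG channel; parental CNG-only cells as counterscreen. Cells preloaded 60 min with membrane potential dye plus 100 uM RO 20-1724, then compound 30 min; fluorescence read at 590 nm.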
HEK293 cAMP ctrl = parental HEK293 cAMP activation (counter-screen) | actives 2.5% (n = 73,000) | Potency, µM (titrated, usually from 57.1 µM), without a hit: at the top dose activation, hits mostly activators | AID 938 | parental HEK293 CNG cAMP sensor, membrane potential fluorescence; further: % of control where 0% means no effect; nearly all actives have a fitted effect of over 55% in size
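Parental HEK 293 cells stably expressing a cAMP-gated CNG channel were loaded with membrane potential dye containing 100 uM RO 20-1724 for 60 min. Compound added for 30 min; depolarization read as fluorescence intensity at 590 nm.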
Luciferase inh = inhibitors of firefly luciferase; Potency, µM (series often up to 57.1 µM), without a hit: at the top dose activity change, negative = inhibition, usual class: inhibitors; purified firefly luciferase, luminescence, 8 min; actives 2.2% (n = 72,000); further: on the % scale 0 is the no-effect control and ±100 the full control effect; nearly all actives have a fitted effect of over 40% in size
Target sequence (P08659 whole entry, looked up): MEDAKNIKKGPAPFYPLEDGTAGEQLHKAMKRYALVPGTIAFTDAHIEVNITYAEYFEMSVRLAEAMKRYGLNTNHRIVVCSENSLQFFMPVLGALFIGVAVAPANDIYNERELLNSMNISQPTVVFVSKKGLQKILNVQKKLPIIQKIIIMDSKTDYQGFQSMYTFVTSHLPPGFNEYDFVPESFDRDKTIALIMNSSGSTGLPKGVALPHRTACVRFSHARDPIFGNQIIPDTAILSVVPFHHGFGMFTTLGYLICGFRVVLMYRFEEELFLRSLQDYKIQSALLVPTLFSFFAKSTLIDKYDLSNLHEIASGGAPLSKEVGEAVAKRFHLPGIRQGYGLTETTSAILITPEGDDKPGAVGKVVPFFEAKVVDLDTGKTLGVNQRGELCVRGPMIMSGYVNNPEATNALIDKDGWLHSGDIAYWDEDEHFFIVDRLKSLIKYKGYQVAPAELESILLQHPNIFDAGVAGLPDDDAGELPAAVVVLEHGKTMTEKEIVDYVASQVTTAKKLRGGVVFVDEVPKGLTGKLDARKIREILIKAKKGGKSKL
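qHTS concentration-response profiling: light output of P. pyralis luciferase with luciferin and 10 uM ATP, imidazole buffer pH 7.2. Read by luminescence after 8-min room-temperature incubation.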
PK Bst = modulators of Bacillus stearothermophilus pyruvate kinase; purified pyruvate kinase, luminescence ATP production; ribose 5-phosphate activator present at AC10; actives 1.2% (n = 51,000); Potency, µM; in the data active means potency below about 11 µM; inconclusive means mostly about 12 µM to 25 µM;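 the screen sought inhibitors and activators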;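 further: scaled between full activation by ribose 5 phosphate and full inhibition by luteolin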
* = called active by the depositor; i = inactive; ? = inconclusive; · = no result shown; [ ] = dose if it differs, or a comment. Only some compounds are listed: those with a hit (about 5.2% of all), similar ones and a draw of the others. Unless noted, the call rests on the fitted dose curve; in most records, active means well fitted curve in the direction sought with a large enough effect; inconclusive means small, poorly fitted or top-dose-only effect, or another doubt; inactive means no such curve, though single readings can be large; an effect the other way counts as inactive or inconclusive. Potency means the concentration at half of the fitted maximal effect.

SMILES | TSHR ag | HEK293 cAMP ctrl | Luciferase inh | PK Bst
COc1ccc(NC(=O)CSc2nnc(-c3ccccc3Cl)n2Cc2ccco2)c(OC)c1 | ? | 20µM* | -0.6% | >57
N#Cc1ccc(-c2ccco2)nc1SCc1ccccc1 | 0.0% | -5.3% | -0.7% | >57
Cc1ccc(CNc2ccc(N3CCOCC3)cc2)s1 | -17.4% | -7.9% | 12.6µM* | i
O=C(Nc1ccc2nc(-c3cccnc3)[nH]c2c1)c1ccco1 | -7.6% | 0.5% | 15.8µM* | ·
O=C(Cn1nc(C(F)(F)F)c2c1CCCC2)Nc1ccc2c(c1)OCO2 | 2.3% | 9.5% | 2.0% | >57
CC(C)(C)c1ccc(O)c(N)c1 | · | · | -0.3%[25.5 µM] | >11.4
CC(NCC1(N2CCOCC2)CCCCC1)C(=O)N1CCc2ccccc21 (stereo unspecified) | 16.3% | 3.1% | 3.6% | >57
COc1ccc(-n2c(C)cc(C(=O)CSc3nn4c(=O)c(C(C)(C)C)nnc4s3)c2C)cc1 | 3.2% | -1.0% | 2µM* | >57
O=C1CC(Sc2nnnn2C2CCCCC2)C(=O)N1c1ccccc1 (stereo unspecified) | · | 15.5% | 15.8µM* | ·
O=c1cc(-c2ccc(O)cc2O)oc2ccccc12 | -7.1% | -12.8% | -4.5%[11.4 µM] | ·
CC(C)C(NS(=O)(=O)c1ccc2c3c(cccc13)C(=O)N2)C(=O)O (stereo unspecified) | -0.5% | -1.0% | 2.4% | ·
COc1cccc2sc(Nc3nnc(-c4ccccc4Cl)o3)nc12 | -8.3% | 11.0% | 15.8µM* | ·
CC(=O)c1c(C)[nH]c(C(=O)Nc2ccc(C)cn2)c1C | -3.6% | -5.8% | 2.51µM* | 4.36*
CO/N=C\c1ccc(C(=O)N2[C@H](c3ccc(C)cc3)[C@@H](C)CC[C@H]2C(=O)OC)cc1 | ? | 2µM* | 0.7%[11.4 µM] | ·
Cc1ccccc1/C=C\C1=NCCN1 | 0.126µM* | 11.5% | 1.0% | ·
Nc1nonc1-c1noc(COc2ccccc2Cl)n1 | -3.5%[11.4 µM] | 3.6% | 12.6µM* | ·
COc1cccc(NC(=O)c2oc3ccccc3c2NC(=O)C(C)(C)C)c1 | ? | 1µM* | -0.3% | >57
Cc1ccc2c(Cl)cc(Cl)c(OCc3c(C)noc3C)c2n1 | ? | 15.8µM* | 2.1% | >57
COc1cccc(-c2cc(C(=O)N3CCCCCC3)no2)c1 | · | 17.4% | 7.94µM* | ·
CN1C=CC(=C2C(=O)c3ccccc3C2=O)C=C1 | 0.4% | 1.8% | 7.94µM* | ·
CCCC(=O)Nc1ccc(-c2nc3cc(C)ccc3o2)cc1 | -7.7% | 27.5% | 3.98µM* | 5.34*
Fc1ccc(OCc2nc(-c3ccc(Br)o3)no2)c(F)c1 | ? | 2.51µM* | -6.5% | ·
Cc1ccc2nc(Nc3ccc4[nH]c(=O)[nH]c4c3)c(-n3nc(C)cc3C)nc2c1 | -31.5% | -28.3% | 3.98µM* | 7.48*
COc1ccccc1N1CCN(C(CNS(=O)(=O)c2ccc(C)cc2)c2cccnc2)CC1 (stereo unspecified) | 0.0% | 6.2% | 0.8% | >57
CCN1CCN(C(=O)C(C)N(c2ccc(C)cc2)S(C)(=O)=O)CC1 (stereo unspecified) | 10.1% | 3.2% | -0.4% | >57
SMILES | TSHR ag | HEK293 cAMP ctrl | Luciferase inh | PK Bst
O=C(Nc1ccc(-c2nc3ccccc3[nH]2)cc1)c1ccco1 | 0.3% | -1.9% | 3.98µM* | 3.94*
O=C(Nc1ccc(CCC(=O)N2CCCC2)cc1)c1ncn[nH]1 | -2.0% | 7.0% | -3.1% | >57
COC(=O)c1cc(-c2cccc(OC)c2)on1 | 18.2% | 23.6% | -23.0% | ·
Cc1cc(OCc2nc(N)nc(N)c2-c2ccc(Cl)c(Cl)c2)ccc1[N+](=O)[O-] | 5.5%[11.4 µM] | 10.2%[11.4 µM] | 0.2%[11.4 µM] | ·
CC(C)(C)n1nnnc1C(c1cccs1)N(Cc1ccccc1)Cc1ccco1 (stereo unspecified) | ? | 15.8µM* | -4.2% | >57
CC(C)OCCCNc1ncnc2c1cnn2-c1ccccc1 | · | · | 3.98µM* | 8.88*
O=C(Nc1ccc(N2CCCCC2)c(C(=O)O)c1)c1ccco1 | -3.7% | 28.6% | -1.4% | >57
CCOc1ccc(-c2cc(C(=O)O)c3ccccc3n2)c(OCC)c1 | -9.7% | 7.6% | -22.4% | ·
CCc1cc2c(c(CC)n1)CCC(=O)N2Cc1ccc(-c2ccccc2-c2nn[nH]n2)cc1 | · | 6.2% | 15.8µM* | ·
COC(=O)c1c(NC(=O)c2ccco2)sc(C)c1C | · | 26.2% | -0.3% | >57
COCCN(CCOC)c1ncnc2c1cnn2-c1ccc(Cl)cc1 | -1.4% | -14.8% | -18.4% | ·
COc1ccc(NC(=O)CCN2CCCCC2)cc1 | 1.5% | 4.3% | 1.5% | >57
Cc1ccc(N2C(=O)c3n[nH]c(C)c3C2c2ccco2)cc1 (stereo unspecified) | ? | ? | 15.8µM* | ·
O=C(Nc1ccncc1)c1ccc2c(c1)OCCO2 | -1.8% | 21.9% | ? | ·
Cc1cc(N)n2ncc(-c3ccccc3)c2n1 | ? | -32.7% | 25.1µM* | 4.76*
CC(O)C(O)C(O)C(O)C1NCCS1 (stereo unspecified) | -1.8% | -11.3% | 3.9% | >57
COc1ccc(OC)c(N(CC(=O)N2CCCC2)S(=O)(=O)c2ccc(OC)c(OC)c2)c1 | 0.5% | -0.5% | 3.6% | >57
O=C(CSc1nc2c(c(=O)n1-c1ccc(Br)cc1)SCC2)NCC1CCCO1 (stereo unspecified) | 11.9%[11.4 µM] | 19.7% | 2.2% | >57
CC(C)C(c1nnnn1Cc1ccccc1)N1CCc2ccccc2C1 (stereo unspecified) | · | 28.9% | 1.9% | >57
c1cncc(Nc2nc(-c3ccncc3)cs2)c1 | -28.3% | -14.3% | -7.4% | i
CCOC(=O)C1=C(C)NC(C)=C(C(=O)OCC)C1c1ccc(OC)cc1 | 23.1% | 3.9% | 1.6% | >57
CN(C)S(=O)(=O)c1ccc2nc(NC(=O)c3cccnc3)sc2c1 | ? | ? | 12.6µM* | i
CN(Cc1ccccc1)c1ncnc2c1cnn2-c1ccccc1 | · | 22.6% | 12.6µM* | ?
Cc1cc(NC2CCCCC2)nc(N2CCOCC2)n1 | 16.7% | 3.9% | · | ·
CCOc1ccccc1Oc1coc2cc(OC(=O)c3ccco3)ccc2c1=O | 21.0% | 1.1% | -4.4% | >57
SMILES | TSHR ag | HEK293 cAMP ctrl | Luciferase inh | PK Bst
CN(C)/N=N\c1nc[nH]c1C(N)=O | ? | ? | 0.6%[25.5 µM] | ·
CC1CCN(C(c2ccccc2)c2nnnn2C(C)(C)C)CC1 (stereo unspecified) | ? | 20µM* | 1.5% | >57
c1ccc(-n2nnnc2NCCc2c[nH]c3ccccc23)cc1 | -2.9%[11.4 µM] | 3.6% | 1.5% | >57
Cc1nc(NC2CCCCC2)c2nc(-c3ccccc3)n(CCN(C)C)c2n1 | ? | 10µM* | · | ·
Cc1cccc2cc3c(nc12)SC(=NCC1CCCO1)N(Cc1ccco1)C3 (stereo unspecified) | · | 29.7% | -4.8% | >57
CC1CCC(C(C)C)C(OC(=O)CSc2n[nH]c(=O)[nH]c2=O)C1 (stereo unspecified) | 20µM* | 17.6% | -4.1% | i
Cc1cc(-c2ccccc2)nc(N2CCN(c3ccccn3)CC2)n1 | ? | ? | 1.6% | >57
O=C(NCCc1ccccc1)c1noc2c1CCCCC2 | 9.3% | 9.1% | -15.1% | >57
